Data reported in PubChem BioAssay AID504697 (The Scripps Research Institute Molecular Screening Center, 2011).
Unmarked numbers belong to inactive results. Active and inactive are the calls of the source.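 Rule for the calls: active = EC50 at or below 10 µM; inactive = EC50 above 10 µM.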

Experiment: compound autofluorescence in calcium buffer – biochemical, fluorescence, no RTF in test wells, artefact control for cardiac thin filament activator project, dose response (AID 504697);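 note: emission near 535 nm under roughly 485 nm excitation as for IANBD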
Details: artifact counterscreen

Row | Compound | EC50
1 | CCC1(C)OC(c2ccccc2)=C/C(=C/C=C2C(=O)NC(=O)NC2=O)O1 (centres undefined) | 2.73 µM (active)
2 | O=[N+]([O-])c1ccc(N2CCCCCC2)c2nonc12 | 1.17 µM (active)
3 | COc1ccc(OC)c(-n2c(O)c(C=NCCN3CCNCC3)c(=O)[nH]c2=S)c1 | > 71.5 µM
4 | O=C(CN1CCN(c2ccccc2F)CC1)Nc1cccnc1Cl | > 71.5 µM
5 | Cc1ccc(-n2c(O)c(/C=C/C=Nc3ccccc3)c(=O)[nH]c2=O)cc1 | 10.6 µM
6 | CN1C(=O)/C(=C/c2ccc(N3CCCCCC3)o2)C(=O)NC1=S | 5 µM (active)
7 | O=[N+]([O-])c1ccc(N2CCCC2)c2ncccc12 | 23.5 µM
8 | Cc1cc(Cl)nc(N)n1 | > 71.4 µM
9 | C=CCN1C(=O)/C(=C/c2ccc(N3CCOCC3)o2)C(=O)NC1=S | 14 µM
10 | CNS(=O)(=O)c1ccc(N=Cc2c(O)n(-c3ccccc3)c(=O)[nH]c2=O)cc1 | > 71.5 µM
11 | C/C(=N\N1CCCCC1c1cccnc1)c1c(O)n(C2CCCCC2)c(=S)[nH]c1=O (centres undefined) | 39.3 µM
12 | Cc1cc(N2CCCC2)ccc1C=C(C#N)C#N | 14.4 µM
13 | O=c1[nH]c(=O)n(Cc2ccc(F)cc2)c(O)c1/C=N/Nc1ccccc1 | > 71.5 µM
14 | CC(=O)OCC[N+](C)(C)C | > 71.4 µM [compound-only fluorescence in RTF assay buffer with Ca2+ (no RTF in test wells)]
